# Results filed as inconclusive are left out. Where a call stands in place of a potency, no number is given. Calls of active or inactive are those of the source. Calls follow the shape of the full dose curve; tested in HEK293 reporter line.
# Test: qHTS for Inhibitors of the Functional Ribonucleoprotein Complex (vRNP) of Lymphocytic Choriomeningitis Arenaviruses (LCMV): Viability assay - alamar blue signal for LCMV Primary Screen (AID 1347085); also: nearly all actives have a fitted effect of over 80% in size
# Conditions: alamar blue viability counter-screen, LCMV vRNP screen cells; series mostly up to 57.5 µM
row,Structure (SMILES),Potency
1,O=C(O)[C@@H]1CSCN1,inactive
2,OC1(c2ccc(Cl)cc2)CCNCC1,inactive
3,CC(C)(C)NC[C@H](O)COc1cccc2c1CCCC2=O,inactive
4,O=C1CC[C@@H](C(=O)O)N1,inactive
5,CN[C@@H]1[C@H](O)[C@H](NC)[C@H]2O[C@@]3(O)C(=O)C[C@@H](C)O[C@H]3O[C@@H]2[C@H]1O,inactive
6,O=S(=O)(O)c1ccc2nc(-c3ccccc3)[nH]c2c1,inactive
7,NC(CO)(CO)CO,inactive
8,NCCS(=O)(=O)O,inactive
9,O=C(NCC(O)CO)c1c(I)c(C(=O)NCC(O)CO)c(I)c(N(CCO)C(=O)CO)c1I (stereo not drawn),inactive
10,Cc1nc([N+](=O)[O-])cn1-c1ccc([N+](=O)[O-])cc1,inactive
11,CC(=O)N[C@@H](CC(C)C)C(=O)O,inactive
12,CC(=O)OCC[N+](C)(C)C,inactive
13,CCN1CCC[C@H]1CNC(=O)c1c(OC)ccc(Br)c1OC,inactive
14,NS(=O)(=O)c1ccc(NC(=O)CCC(=O)O)cc1,inactive
15,COC(=O)c1cc(Cl)ccc1NS(=O)(=O)C(F)(F)F,inactive
16,CCC(Cc1c(I)cc(I)c(N)c1I)C(=O)O (stereo not drawn),inactive
17,Cn1nnc2c(C(N)=O)ncn2c1=O,inactive
18,CC(C)(C)NCC(O)COc1cccc2c1C[C@H](O)[C@H](O)C2 (stereo partly drawn),inactive
19,CCS(=O)(=O)CCn1c([N+](=O)[O-])cnc1C,inactive

row,Structure (SMILES),Potency
1,COc1ccc2[nH]cc(CCNC(C)=O)c2c1,inactive
2,CC(=O)c1ccc(S(=O)(=O)NC(=O)NC2CCCCC2)cc1,inactive
3,C[C@@H](CN1CC(=O)NC(=O)C1)N1CC(=O)NC(=O)C1,inactive
4,CCCNC(C)C(=O)Nc1ccccc1C (stereo not drawn),inactive
5,Cc1ccc(O)c2ncccc12,inactive
6,CC(C)=CCC[C@@](C)(O)[C@H]1CC=C(C)CC1,inactive
7,CC1(C)O[C@@H]2C[C@H]3[C@@H]4C[C@H](F)C5=CC(=O)C=C[C@]5(C)[C@@]4(F)[C@@H](O)C[C@]3(C)[C@]2(C(=O)CO)O1,inactive
8,Nc1cc(=O)[nH]c(N)n1,inactive
9,CN1C[C@@H]2C[C@H]1CN2c1cc2c(cc1F)c(=O)c(C(=O)O)cn2C1CC1,inactive
10,NS(=O)(=O)c1cc(Cl)c(Cl)c(S(N)(=O)=O)c1,inactive
11,NC(=O)NS(=O)(=O)c1ccc(Cl)cc1,inactive
12,O=C(N/N=C/c1ccccc1O)c1ccncc1,inactive
13,c1ccc2c(c1)CCCC2C1=NCCN1 (stereo not drawn),inactive
14,COP(=O)(OC)OC(c1ccc(Cl)cc1)P(=O)(OC)OC (stereo not drawn),inactive
15,CN/C(=C\[N+](=O)[O-])NCCSCc1csc(CN(C)C)n1,inactive
16,CC1(C)S[C@@H]2[C@H](NC(=O)C(c3ccccc3)S(=O)(=O)O)C(=O)N2[C@H]1C(=O)O (stereo partly drawn),inactive
17,COCCCN1CCC(NC(=O)c2cc(Cl)c(N)c3c2OCC3)CC1,inactive
18,CC(=O)O[C@@H]1C(=O)O[C@@H]2[C@H]1OC(=O)[C@@H]2OC(C)=O,inactive
19,Cc1ncc(CO)c(C=O)c1O,inactive
